In PubChem BioAssay (Tox21) one finds Potency, outcome and max activation data, which are given here for ten compounds.

The target in assay [1] is Thyrotropin receptor (Homo sapiens) (UniProt P16473). In words: qHTS assay to identify small molecule antagonists of the thyroid stimulating hormone receptor (TSHR) signaling pathway (AID 1259385; calls by dose curve; further: nearly all actives have a fitted effect of over 20% in size). Summed up: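 TSHR-HEK293 cells (800/well) plated 18 h, then compounds with Ro20-1724 and TSH at 1.5 ng/mL final, 30 min at room temperature. cAMP quantified by HTRF (cAMP-d2/anti-cAMP-cryptate, 1 h); 15 concentrations in triplicate.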

The nature of assay [2]: qHTS assay to identify small molecule agonists of the estrogen receptor alpha (ER-alpha) signaling pathway in the presence of an antagonist - cell viability counter screen (AID 1259386).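 Further: cells exposed to compounds for 22 h at 37 °C before the viability read; nearly all actives have a fitted effect of over 30% in size.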 Further: potency means the concentration at half of the fitted maximal effect. The method in brief:
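Cell viability in VM7Luc4E2 cells (endogenous full-length ER-alpha) measured by CellTiter-Fluor fluorescence in the same wells as the luciferase screen. Cells pre-cultured 5 days in charcoal-stripped serum, then treated 22 h with compounds at 15 concentrations plus 10.0nM ICI-182,780.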
On the technique in general: Quantitative high-throughput screening tests each substance at several concentrations.

Assay [3] addresses Progesterone receptor (Homo sapiens) (UniProt P06401). In words: qHTS assay to identify small molecule agonists of the progesterone receptor (PR) signaling pathway (AID 1346784; calls by dose curve; further: nearly all actives have a fitted effect of over 30% in size). Summed up:
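Agonist mode, quantitative HTS format in a HEK 293T line expressing a UAS-controlled beta-lactamase reporter; 16 hr compound exposure at 37C in 2% charcoal-stripped FBS, then LiveBLAzer B/G FRET fluorescence.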

Assay [4] shares this target. In words: qHTS assay to identify small molecule antagonists of the progesterone receptor (PR) signaling pathway (AID 1346795; active means well fitted inhibition curve with a large enough effect in the signal ratio in the repeat runs, not every such curve was filed as active; the % refers to the signal ratio). The method in brief: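 HEK293T PR-UAS-bla reporter cells in charcoal-stripped serum (2%) received compound after a 6 hr settling period, followed by R5020 agonist at 1 nM final; 16 hr incubation preceded the FRET substrate step and fluorescence measurement.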

A short description of assay [5]: qHTS assay to identify small molecule antagonists of the progesterone receptor (PR) signaling pathway - cell viability counter screen (AID 1346798). Further: series mostly up to about 92 µM; nearly all actives have a fitted effect of over 50% in size. The method in brief: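 Same-well multiplex: after 16 hr at 37C with compound and R5020 stimulation, HEK293T cells carrying a UAS-bla reporter received LiveBLAzer substrate (2 hr RT), then CellTiter-Glo (30 min RT) for luminescent viability.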

A short description of assay [6]: qHTS assay to identify small molecule agonists of the progesterone receptor (PR) signaling pathway - cell viability counter screen (AID 1346799; calls by dose curve; further: nearly all actives have a fitted effect of over 45% in size). Summed up:
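Counter screen for cytotoxicity: compound-treated PR-UAS-bla HEK293T cells (16 hr, 37C, 5% CO2) were assayed with CellTiter-Glo, luminescence measured after 30 min at room temperature.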

Assay [7] is described as follows: qHTS assay to identify small molecule antagonists of the TGF-beta/Smad signaling pathway - cell viability counter screen (AID 1346824). Further: nearly all actives have a fitted effect of over 50% in size. The method in brief: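 SBE-bla HEK 293T cells, incubated overnight, then compound plus 0.25 ng/mL TGF-beta1 (stock added) for 5 hr at 37 C. Viability was read in the same wells by CellTiter-Glo luminescence after 30 min at room temperature.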

A short description of assay [8]: qHTS assay to identify small molecule agonists of the TGF-beta/Smad signaling pathway (AID 1346859; active means well fitted activation curve with a large enough effect in the signal ratio in the repeat runs, not every such curve was filed as active; the % refers to the signal ratio; further: series mostly up to about 77 µM). The method in brief:
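Smad-responsive beta-lactamase reporter cells (HEK 293T) received compounds from DMSO stocks after overnight attachment, were incubated 5 hr, then treated 2 hr with FRET substrate before dual-emission fluorescence measurement (405 nm excitation).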

The target of assay [9] is Thyrotropin-releasing hormone receptor (Homo sapiens) (UniProt P34981). In words: qHTS assay to identify small molecule agonists of the thyrotropin-releasing hormone receptor (TRHR) signaling pathway (AID 1346891; calls by dose curve; further: series mostly up to about 58 µM). The method in brief: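 Agonist-mode calcium mobilisation screen: TRHR-transfected HEK293 cells cultured overnight (18 h), dye-loaded for 2 h at 37 °C, exposed to compounds, and monitored by fluorescence for 3 min.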

Assay [10] can be described thus: Human pregnane X receptor (PXR) small molecule agonists, qHTS cell viability counter screen (AID 1346977). Further: nearly all actives have a fitted effect of over 50% in size. Further: potency means the concentration at half of the fitted maximal effect. The method in brief: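 Measures live-cell protease fluorescence (CellTiter-Fluor) in PXR-Luc HepG2 cells treated 24hr with compounds at 37C. Cells had 5hr to attach before pin transfer of DMSO solutions.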
A short description of assay [11]: Caspase-3/7 induction in HepG2 cells by small molecules, qHTS assay (AID 1346978). Further: nearly all actives have a fitted effect of over 15% in size. The method in brief: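 Wild-type HepG2 cells, 2,000/well, settled 5 hr at 37 C and 5% CO2, then compound-treated for 17 hr; caspase-3/7 activity read by luminescent Caspase-Glo 3/7 after 30 min at room temperature.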
Assay [12] can be described thus: Caspase-3/7 induction in CHO-K1 cells by small molecules, qHTS cell viability counter screen (AID 1346979). Further: nearly all actives have a fitted effect of over 35% in size. Further: potency means the concentration at half of the fitted maximal effect. The method in brief: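 In the same wells as the caspase read, viability of compound-treated wild-type CHO-K1 cells was assessed using CellTiter-Fluor, added after 16hr at 37C and measured by fluorescence following 1hr further incubation.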
A short description of assay [13]: Caspase-3/7 induction in CHO-K1 cells by small molecules, qHTS assay (AID 1346980). Further: nearly all actives have a fitted effect of over 15% in size. Summed up:
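Wild-type CHO-K1 cells exposed to compounds for 17hr at 37 C, 5% CO2. Caspase-3/7 activity then measured by Caspase-Glo 3/7 luminescence after 30min at room temperature.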

The nature of assay [14]: Caspase-3/7 induction in HepG2 cells by small molecules, qHTS cell viability counter screen (AID 1346981). Further: nearly all actives have a fitted effect of over 30% in size. Further: potency means the concentration at half of the fitted maximal effect. The method in brief:
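Wild-type HepG2 cells, 2,000/well, settled 5 hr at 37 C, 5% CO2 before compound addition. Viability read by CellTiter-Fluor fluorescence, reagent added after 16 hr compound exposure, then 1 hr at 37C, in the same wells as the caspase read.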

Assay [15] concerns the target Nuclear receptor subfamily 1 group I member 2 (Homo sapiens) (UniProt O75469). In words: Human pregnane X receptor (PXR) small molecule agonists, qHTS assay (AID 1346982). Further: nearly all actives have a fitted effect of over 35% in size. Further: potency means the concentration at half of the fitted maximal effect. Summed up:
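PXR-Luc HepG2 reporter cells (CYP3A4-driven luciferase) in 5% charcoal-stripped FBS medium, plated 5 h before compound addition, then treated 24 h at 37C. Luciferase read by ONE-Glo luminescence after 30 min at room temperature.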

For assay [16], the target named is Thyrotropin-releasing hormone receptor (Homo sapiens) (UniProt P34981). In words: qHTS assay to identify small molecule antagonists of the thyrotropin-releasing hormone receptor (TRHR) signaling pathway (AID 1346877; active means well fitted inhibition curve with a large enough effect in the repeat runs, not every such curve was filed as active; further: series mostly up to about 51 µM). The method in brief:
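TRHR-expressing HEK293 cells loaded with calcium dye for 2 h at 37 C; compounds pre-incubated 5 min at room temperature before TRH challenge at 1 nM final. Intracellular calcium fluorescence read kinetically for 3 min; 15 concentrations in triplicate.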

Assay [17] addresses Nuclear receptor subfamily 1 group I member 2 (Rattus norvegicus) (UniProt Q9R1A7). In words: Rat pregnane X receptor (rPXR) activation by small molecules, qHTS assay (AID 1346983). Further: nearly all actives have a fitted effect of over 20% in size. Conditions: rPXR luciferase reporter cells, One-Glo luminescence, 24 h; max activation: hits give high values. Summed up:
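Cell-based rPXR activation assay: rPXR cells, 2,000 per well, rested 5hr at 37 C, then exposed to compounds in DMSO for 24 hr at 37 C. Luciferase activity read by One-Glo luminescence after 30 min at room temperature.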

The target of assay [18] is Nuclear receptor subfamily 1 group I member 2 (Homo sapiens) (UniProt O75469). In words: CYP3A4 induction through human pregnane X receptor (PXR) by small molecules, qHTS assay (AID 1346984). Further: nearly all actives have a fitted effect of over 40% in size. Summed up: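 DPX-2 HepG2 cells carrying a PXR response element and CYP3A4-promoter luciferase construct, treated with compounds 24 hr at 37C. Then P450-Glo CYP3A4 Luciferin-IPA substrate (3uM final) for 3 hr at 37C, One-Glo added, luminescence read.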

Assay [19] has the same target. In words: Human pregnane X receptor (PXR) activation by small molecules, qHTS assay (AID 1346985). Further: nearly all actives have a fitted effect of over 40% in size. Summed up:
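DPX-2 cells (HepG2 co-transfected with a PXR response element and a CYP3A4-promoter luciferase construct) were seeded at 2,000 per well, rested 5 hr at 37C, then exposed to DMSO-dissolved compounds for 24 hr. Activation was read as luciferase luminescence.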

Assay [20] can be described thus: qHTS assay to identify small molecule agonists of the TGF-beta/Smad signaling pathway - cell viability counter screen (AID 1346829). Further: top concentration of the series differs between compounds; nearly all actives have a fitted effect of over 45% in size. Summed up: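 Compound-treated SBE-bla HEK 293T cells (5 hr, 37 C) were assessed for viability with CellTiter-Glo in parallel with the reporter read.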

A number with no mark means an inactive call. Inconclusive results are not listed. Calls of active or inactive are those of the source. Unless noted, the call rests on the fitted dose curve; in most records, active means well fitted curve in the direction sought with a large enough effect in the repeat runs; inconclusive means weak or mixed curves; inactive means no such curve, though single readings can be large; an effect the other way counts as inactive or inconclusive.
On the % scale 0 is the no-effect control and ±100 the full control effect.

Sequence of Thyrotropin-releasing hormone receptor (Homo sapiens) (P34981 whole entry, looked up): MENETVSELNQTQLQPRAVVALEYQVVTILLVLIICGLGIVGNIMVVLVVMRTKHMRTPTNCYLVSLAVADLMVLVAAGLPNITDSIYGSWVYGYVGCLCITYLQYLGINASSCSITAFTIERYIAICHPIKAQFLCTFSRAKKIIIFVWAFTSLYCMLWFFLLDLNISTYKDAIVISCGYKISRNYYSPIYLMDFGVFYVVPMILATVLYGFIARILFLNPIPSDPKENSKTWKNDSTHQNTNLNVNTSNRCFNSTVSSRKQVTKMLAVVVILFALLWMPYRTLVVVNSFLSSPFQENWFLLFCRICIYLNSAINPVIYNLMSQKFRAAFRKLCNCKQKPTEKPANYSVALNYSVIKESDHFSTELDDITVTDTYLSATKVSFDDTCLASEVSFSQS
Sequence of Progesterone receptor (Homo sapiens) (P06401 whole entry, looked up): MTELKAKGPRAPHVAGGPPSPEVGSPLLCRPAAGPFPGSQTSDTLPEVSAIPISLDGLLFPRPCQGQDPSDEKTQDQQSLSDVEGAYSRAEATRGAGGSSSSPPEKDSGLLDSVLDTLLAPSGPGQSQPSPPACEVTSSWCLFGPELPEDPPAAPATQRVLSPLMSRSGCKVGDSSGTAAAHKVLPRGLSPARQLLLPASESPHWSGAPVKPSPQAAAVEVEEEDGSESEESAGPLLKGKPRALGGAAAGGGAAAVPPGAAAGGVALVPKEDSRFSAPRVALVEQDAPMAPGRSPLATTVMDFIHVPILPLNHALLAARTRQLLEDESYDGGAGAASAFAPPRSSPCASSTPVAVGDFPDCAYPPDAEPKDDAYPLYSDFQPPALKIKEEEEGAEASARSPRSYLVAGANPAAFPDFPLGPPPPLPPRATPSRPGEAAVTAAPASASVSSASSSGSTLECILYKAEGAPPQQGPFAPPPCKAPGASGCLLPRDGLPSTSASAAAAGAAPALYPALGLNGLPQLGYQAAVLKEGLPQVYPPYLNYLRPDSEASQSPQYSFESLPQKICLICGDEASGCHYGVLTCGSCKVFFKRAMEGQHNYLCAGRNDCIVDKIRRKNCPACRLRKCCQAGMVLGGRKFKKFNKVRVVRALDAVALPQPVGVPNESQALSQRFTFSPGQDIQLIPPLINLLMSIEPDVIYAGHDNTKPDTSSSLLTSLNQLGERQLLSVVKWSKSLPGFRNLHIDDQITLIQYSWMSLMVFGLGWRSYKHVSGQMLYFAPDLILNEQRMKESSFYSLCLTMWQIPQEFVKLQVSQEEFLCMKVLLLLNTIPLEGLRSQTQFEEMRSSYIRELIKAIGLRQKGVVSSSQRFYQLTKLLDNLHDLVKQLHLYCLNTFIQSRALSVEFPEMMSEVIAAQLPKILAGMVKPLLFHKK
Sequence of Nuclear receptor subfamily 1 group I member 2 (Homo sapiens) (O75469 whole entry, looked up): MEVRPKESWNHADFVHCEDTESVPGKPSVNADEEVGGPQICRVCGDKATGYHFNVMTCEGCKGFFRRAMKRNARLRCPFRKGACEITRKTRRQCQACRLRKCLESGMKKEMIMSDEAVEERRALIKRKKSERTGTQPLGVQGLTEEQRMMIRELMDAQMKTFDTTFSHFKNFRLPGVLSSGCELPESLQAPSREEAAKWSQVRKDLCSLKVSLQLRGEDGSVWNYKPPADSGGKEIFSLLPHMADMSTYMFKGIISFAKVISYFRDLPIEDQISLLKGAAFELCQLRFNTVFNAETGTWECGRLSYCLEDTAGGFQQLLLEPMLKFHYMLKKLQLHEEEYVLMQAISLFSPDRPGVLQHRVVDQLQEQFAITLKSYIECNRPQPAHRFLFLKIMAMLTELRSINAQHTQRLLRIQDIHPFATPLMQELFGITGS
Sequence of Thyrotropin receptor (Homo sapiens) (P16473 whole entry, looked up): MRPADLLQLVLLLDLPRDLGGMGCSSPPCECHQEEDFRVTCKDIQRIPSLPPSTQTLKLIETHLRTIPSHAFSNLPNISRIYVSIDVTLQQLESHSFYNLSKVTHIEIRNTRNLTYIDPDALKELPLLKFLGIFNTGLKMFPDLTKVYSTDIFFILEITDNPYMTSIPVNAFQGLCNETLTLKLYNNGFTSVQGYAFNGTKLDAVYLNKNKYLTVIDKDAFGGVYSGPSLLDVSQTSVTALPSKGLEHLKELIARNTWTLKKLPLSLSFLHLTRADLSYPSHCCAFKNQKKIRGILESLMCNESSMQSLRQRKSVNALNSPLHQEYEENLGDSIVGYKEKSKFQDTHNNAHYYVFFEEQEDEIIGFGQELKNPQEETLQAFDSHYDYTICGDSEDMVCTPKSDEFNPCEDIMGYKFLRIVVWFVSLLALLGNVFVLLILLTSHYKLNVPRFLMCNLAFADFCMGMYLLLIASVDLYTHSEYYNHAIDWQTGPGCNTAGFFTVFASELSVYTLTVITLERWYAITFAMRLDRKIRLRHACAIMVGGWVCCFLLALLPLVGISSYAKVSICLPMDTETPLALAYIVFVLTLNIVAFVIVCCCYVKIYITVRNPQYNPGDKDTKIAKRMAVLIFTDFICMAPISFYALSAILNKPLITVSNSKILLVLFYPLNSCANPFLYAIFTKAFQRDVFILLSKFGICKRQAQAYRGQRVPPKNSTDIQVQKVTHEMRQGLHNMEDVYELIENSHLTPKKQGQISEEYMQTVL
Sequence of Nuclear receptor subfamily 1 group I member 2 (Rattus norvegicus) (Q9R1A7 whole entry, looked up): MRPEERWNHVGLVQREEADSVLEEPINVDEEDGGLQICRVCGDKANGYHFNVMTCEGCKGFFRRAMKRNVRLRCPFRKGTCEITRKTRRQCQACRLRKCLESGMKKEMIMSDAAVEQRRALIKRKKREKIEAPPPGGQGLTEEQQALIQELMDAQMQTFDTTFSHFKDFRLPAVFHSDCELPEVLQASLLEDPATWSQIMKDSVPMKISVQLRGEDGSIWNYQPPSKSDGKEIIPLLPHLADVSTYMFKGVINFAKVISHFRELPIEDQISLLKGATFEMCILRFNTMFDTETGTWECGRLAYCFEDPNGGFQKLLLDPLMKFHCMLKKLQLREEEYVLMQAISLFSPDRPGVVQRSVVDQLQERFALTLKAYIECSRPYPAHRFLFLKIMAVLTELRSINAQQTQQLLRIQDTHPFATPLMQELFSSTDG

For `NC(=O)C(Cl)(Cl)Cl`, the Potency entry in assay [1], in assay [2], in [3], in [4], in assay [5] and in [6] was “inactive” throughout. For the same compound, the Potency entry in assay [7], in [9], in assay [10], in assay [11], in assay [12] and in assay [13] was “inactive” each time. For the same compound, the Potency result in assay [14] and in assay [15] was “inactive” each time. For the same compound, the result in [8] was inactive.

Turning to `CC(=O)NC1CCSC1=O` (stereo not given), the Potency entry in assay [1], in [2], in assay [3], in assay [4], in assay [5] and in [6] was “inactive” each time. The Potency result in [7], in [16], in assay [10], in assay [11], in assay [12] and in assay [13] was “inactive” each time. Besides, the Potency entry in [14], in assay [15], in assay [18] and in [19] was “inactive” in each case. Further, in assay [8], the compound was classed as inactive. For the same compound, the max activation in [17] was 10.8%.

Take `CC1C(=O)C[C@]2(C(C)C)C[C@H]12` (stereo not given in full): the Potency result in assay [1], in assay [2], in assay [3], in assay [4], in assay [5] and in assay [6] was “inactive” in each case. Moreover, the Potency result in [7], in assay [20], in [10], in [11], in assay [13] and in assay [14] was “inactive” throughout. Also, in [8], the call was inactive.

With `Clc1cc(C(Cl)(Cl)Cl)cnc1Cl`, the Potency entry in assay [1], in assay [2], in [3], in assay [4], in assay [5] and in assay [6] was “inactive” in each case. In addition, the Potency entry in assay [7], in [20], in [16], in assay [9] and in assay [13] was “inactive” in each case. In addition, the values for the Potency in assay [12] and in assay [15] were 61.1 µM (active) and 54.5 µM (active), respectively.

As for `CCN(C)N=O`, the Potency result in [1], in [2], in assay [3], in assay [4], in assay [5] and in [6] was “inactive” throughout. Further, the Potency entry in assay [7], in [10], in assay [11], in assay [12], in assay [13] and in assay [14] was “inactive” in each case. Besides, the result in [8] was inactive.

`O=C(O)CC(Cl)C(=O)O` (stereo not given): the Potency entry in assay [1], in assay [2], in [3], in [4], in [5] and in assay [6] was “inactive” throughout. Further, the Potency result in assay [7], in assay [16], in assay [9], in assay [10], in assay [11] and in assay [12] was “inactive” each time. Also, the Potency entry in assay [13], in assay [14] and in assay [15] was “inactive” each time. Besides, the call in [8] was inactive.

`CCOP(=O)(OCC)SCCSCC`: the Potency entry in assay [1], in [2], in assay [3], in [4], in [6] and in assay [7] was “inactive” throughout. For the same compound, the Potency entry in [20], in assay [16], in [9], in assay [10], in assay [11] and in assay [12] was “inactive” each time. For the same compound, the Potency entry in [13] and in assay [14] was “inactive” in each case. Moreover, the compound was classed as inactive in assay [8].

On to `CCCCNP(N)(N)=S`, for which the Potency entry in assay [1], in assay [2], in assay [3], in assay [4], in assay [6] and in assay [7] was “inactive” each time. Moreover, the Potency entry in assay [20], in assay [16], in assay [10], in assay [11], in [12] and in assay [13] was “inactive” throughout. Further, the Potency entry in assay [14] and in [15] was “inactive” in each case. Moreover, the call in assay [8] was inactive.

Consider `COP(=S)(OC)Oc1ccc([N+](=O)[O-])cc1Cl`, for which the Potency entry in [1], in [3], in assay [4], in assay [6], in assay [7] and in assay [20] was “inactive” throughout. Besides, the Potency entry in assay [9], in assay [11] and in assay [13] was “inactive” throughout. For the same compound, the Potency was 48.6 µM (active) in assay [2], 34.4 µM (active) in assay [10], 68.6 µM (active) in assay [12] and 61.1 µM (active) in assay [14]. For the same compound, in assay [8], the call was inactive.

For the compound `ClCc1ccccc1`, the Potency result in assay [1], in assay [2], in assay [3], in [4], in [6] and in assay [7] was “inactive” throughout. The Potency result in [20], in assay [10], in [11], in [12] and in assay [13] was “inactive” in each case. Moreover, in [8], the outcome was inactive. For the same compound, the Potency in assay [15] is 60.8 µM (active).
